The target of experiment [1] is T1, Ephrin type-B receptor 2 (Homo sapiens) (UniProt P29323).
T1 sequence (whole entry): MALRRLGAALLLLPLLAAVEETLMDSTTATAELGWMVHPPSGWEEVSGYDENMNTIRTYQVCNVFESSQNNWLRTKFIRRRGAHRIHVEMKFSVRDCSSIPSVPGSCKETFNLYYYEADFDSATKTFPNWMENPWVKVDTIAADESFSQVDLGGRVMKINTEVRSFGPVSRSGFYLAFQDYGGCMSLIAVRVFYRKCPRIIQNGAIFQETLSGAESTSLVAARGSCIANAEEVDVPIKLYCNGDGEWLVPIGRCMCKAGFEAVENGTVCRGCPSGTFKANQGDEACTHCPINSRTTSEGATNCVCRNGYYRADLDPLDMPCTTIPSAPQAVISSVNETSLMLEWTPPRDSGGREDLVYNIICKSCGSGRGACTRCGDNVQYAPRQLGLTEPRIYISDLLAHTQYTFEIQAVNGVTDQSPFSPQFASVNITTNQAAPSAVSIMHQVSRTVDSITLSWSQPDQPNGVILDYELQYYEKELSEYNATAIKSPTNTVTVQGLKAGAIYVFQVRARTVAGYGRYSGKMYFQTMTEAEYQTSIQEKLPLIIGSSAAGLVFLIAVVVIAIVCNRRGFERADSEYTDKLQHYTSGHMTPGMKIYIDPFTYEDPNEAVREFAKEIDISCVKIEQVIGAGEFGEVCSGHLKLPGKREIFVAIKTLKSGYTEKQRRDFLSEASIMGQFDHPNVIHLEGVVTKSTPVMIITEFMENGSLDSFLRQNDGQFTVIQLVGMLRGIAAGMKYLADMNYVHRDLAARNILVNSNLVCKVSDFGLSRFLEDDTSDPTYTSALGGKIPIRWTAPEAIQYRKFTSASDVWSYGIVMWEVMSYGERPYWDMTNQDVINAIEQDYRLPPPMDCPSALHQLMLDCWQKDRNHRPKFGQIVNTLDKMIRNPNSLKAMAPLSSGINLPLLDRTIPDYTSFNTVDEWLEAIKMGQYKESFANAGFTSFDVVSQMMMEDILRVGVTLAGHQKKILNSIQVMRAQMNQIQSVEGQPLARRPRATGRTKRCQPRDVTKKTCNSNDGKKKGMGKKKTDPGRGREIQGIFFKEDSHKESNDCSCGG
The following applies: at 1 µM.

Experiment [2] addresses T2, Ephrin type-B receptor 3 (Homo sapiens) (UniProt P54753).
T2 sequence (whole entry): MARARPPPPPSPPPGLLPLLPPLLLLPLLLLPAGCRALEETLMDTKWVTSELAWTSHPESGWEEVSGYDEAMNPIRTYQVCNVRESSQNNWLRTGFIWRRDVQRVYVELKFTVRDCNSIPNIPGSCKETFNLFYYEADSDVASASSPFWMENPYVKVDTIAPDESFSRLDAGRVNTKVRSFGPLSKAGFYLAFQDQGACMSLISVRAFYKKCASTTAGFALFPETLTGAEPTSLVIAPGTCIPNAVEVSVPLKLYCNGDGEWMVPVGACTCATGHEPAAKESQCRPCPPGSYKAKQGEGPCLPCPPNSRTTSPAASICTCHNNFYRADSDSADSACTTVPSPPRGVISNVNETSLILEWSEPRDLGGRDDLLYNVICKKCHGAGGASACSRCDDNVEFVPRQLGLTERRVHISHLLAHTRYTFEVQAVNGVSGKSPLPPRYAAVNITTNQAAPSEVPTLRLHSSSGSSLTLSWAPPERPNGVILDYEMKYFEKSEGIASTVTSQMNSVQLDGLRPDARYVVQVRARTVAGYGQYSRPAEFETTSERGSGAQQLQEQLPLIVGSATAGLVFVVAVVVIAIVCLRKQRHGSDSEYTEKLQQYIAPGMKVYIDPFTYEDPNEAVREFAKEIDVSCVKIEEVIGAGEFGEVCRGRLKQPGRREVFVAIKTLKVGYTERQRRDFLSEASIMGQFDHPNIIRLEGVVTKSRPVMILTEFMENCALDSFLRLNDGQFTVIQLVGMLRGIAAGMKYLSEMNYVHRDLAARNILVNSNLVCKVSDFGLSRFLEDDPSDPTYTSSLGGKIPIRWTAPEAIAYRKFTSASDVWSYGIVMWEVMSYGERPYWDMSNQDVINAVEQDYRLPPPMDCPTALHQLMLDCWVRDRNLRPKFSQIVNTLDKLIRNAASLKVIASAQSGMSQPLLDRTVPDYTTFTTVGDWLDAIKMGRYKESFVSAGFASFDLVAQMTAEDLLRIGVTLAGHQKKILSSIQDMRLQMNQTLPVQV
The settings on record: at 0.1 µM.

Experiment [3] has as its target T2, Ephrin type-B receptor 3 (Homo sapiens). The settings on record: at 1 µM.
Experiment [4] has as its target T3, Ephrin type-B receptor 4 (Homo sapiens) (UniProt P54760).
T3 sequence (whole entry): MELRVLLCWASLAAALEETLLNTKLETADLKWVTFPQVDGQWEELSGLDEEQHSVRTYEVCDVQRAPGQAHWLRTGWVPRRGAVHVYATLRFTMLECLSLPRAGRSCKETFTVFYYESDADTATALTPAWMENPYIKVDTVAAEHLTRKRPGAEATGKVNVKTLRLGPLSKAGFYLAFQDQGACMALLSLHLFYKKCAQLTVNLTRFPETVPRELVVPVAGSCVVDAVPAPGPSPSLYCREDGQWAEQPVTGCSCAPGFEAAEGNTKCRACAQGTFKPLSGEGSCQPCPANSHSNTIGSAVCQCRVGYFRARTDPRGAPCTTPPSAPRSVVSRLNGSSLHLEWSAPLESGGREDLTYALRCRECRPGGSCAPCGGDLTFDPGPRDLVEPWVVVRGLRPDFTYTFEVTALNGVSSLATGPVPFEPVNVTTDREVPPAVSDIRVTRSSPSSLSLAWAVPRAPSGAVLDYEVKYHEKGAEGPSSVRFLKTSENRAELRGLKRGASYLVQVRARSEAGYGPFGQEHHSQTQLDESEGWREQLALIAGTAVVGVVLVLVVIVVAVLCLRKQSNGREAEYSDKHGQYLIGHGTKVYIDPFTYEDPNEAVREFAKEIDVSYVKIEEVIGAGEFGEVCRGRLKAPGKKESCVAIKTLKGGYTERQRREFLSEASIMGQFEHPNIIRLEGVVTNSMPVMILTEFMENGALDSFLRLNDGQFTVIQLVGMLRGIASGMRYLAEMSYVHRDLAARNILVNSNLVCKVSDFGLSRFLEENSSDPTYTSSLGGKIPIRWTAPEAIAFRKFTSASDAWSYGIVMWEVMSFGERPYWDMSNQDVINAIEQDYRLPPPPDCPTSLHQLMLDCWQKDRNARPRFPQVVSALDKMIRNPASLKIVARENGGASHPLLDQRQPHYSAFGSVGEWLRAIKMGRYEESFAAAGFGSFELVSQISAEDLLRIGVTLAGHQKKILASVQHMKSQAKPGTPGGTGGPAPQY
The settings on record: at 0.1 µM.

Experiment [5] concerns the target T3, Ephrin type-B receptor 4 (Homo sapiens). The following applies: at 1 µM.
For experiment [6], the target named is Receptor tyrosine-protein kinase erbB-2 (Homo sapiens) (UniProt P04626). The settings on record: at 0.1 µM.
The target is the same in experiment [7]. The following applies: at 1 µM.
Experiment [8] deals with Receptor tyrosine-protein kinase erbB-4 (Homo sapiens) (UniProt Q15303). The settings on record: at 0.1 µM.
Experiment [9] shares this target. The following applies: at 1 µM.
Experiment [10] deals with Tyrosine-protein kinase Fer (Homo sapiens) (UniProt P16591). The settings on record: at 0.1 µM.

Data on 10 molecules can be found in ChEMBL document CHEMBL1961873, “Compounds: GSK PKIS; Assays: Nanosyn kinase panel” (2012).

Chain of Receptor tyrosine-protein kinase erbB-2 (Homo sapiens) (P04626 whole entry): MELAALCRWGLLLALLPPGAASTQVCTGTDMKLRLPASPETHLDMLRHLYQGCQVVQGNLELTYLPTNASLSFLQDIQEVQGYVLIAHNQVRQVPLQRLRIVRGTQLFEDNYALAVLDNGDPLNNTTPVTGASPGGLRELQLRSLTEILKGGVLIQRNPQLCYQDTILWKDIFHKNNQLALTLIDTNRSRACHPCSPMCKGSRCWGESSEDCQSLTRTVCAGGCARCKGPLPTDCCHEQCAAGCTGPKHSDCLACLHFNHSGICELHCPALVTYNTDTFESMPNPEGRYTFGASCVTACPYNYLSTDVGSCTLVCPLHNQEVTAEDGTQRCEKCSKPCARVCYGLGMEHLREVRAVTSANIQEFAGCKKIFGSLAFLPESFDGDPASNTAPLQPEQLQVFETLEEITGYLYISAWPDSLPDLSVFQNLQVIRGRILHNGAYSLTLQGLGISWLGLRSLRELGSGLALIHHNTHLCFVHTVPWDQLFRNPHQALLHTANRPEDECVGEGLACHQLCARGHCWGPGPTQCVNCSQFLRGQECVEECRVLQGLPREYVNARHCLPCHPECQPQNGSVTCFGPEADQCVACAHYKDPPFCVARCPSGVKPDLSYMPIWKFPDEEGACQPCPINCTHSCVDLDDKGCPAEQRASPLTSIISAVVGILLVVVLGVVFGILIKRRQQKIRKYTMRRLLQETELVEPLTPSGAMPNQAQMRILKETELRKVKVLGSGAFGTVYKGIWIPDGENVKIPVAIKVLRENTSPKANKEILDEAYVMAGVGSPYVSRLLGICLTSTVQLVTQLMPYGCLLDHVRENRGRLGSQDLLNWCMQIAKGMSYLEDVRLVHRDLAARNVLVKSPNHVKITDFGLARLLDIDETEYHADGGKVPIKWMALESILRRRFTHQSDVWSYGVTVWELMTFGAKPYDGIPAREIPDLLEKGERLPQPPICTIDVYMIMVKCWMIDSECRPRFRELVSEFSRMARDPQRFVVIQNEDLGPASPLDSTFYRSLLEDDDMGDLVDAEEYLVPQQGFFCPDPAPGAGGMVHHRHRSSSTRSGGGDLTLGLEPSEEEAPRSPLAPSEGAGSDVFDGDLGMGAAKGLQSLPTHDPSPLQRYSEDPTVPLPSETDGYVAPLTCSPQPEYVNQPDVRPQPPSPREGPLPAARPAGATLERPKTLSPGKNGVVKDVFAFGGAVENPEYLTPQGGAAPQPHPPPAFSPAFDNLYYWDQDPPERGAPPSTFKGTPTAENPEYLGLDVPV
Chain of Receptor tyrosine-protein kinase erbB-4 (Homo sapiens) (Q15303 whole entry): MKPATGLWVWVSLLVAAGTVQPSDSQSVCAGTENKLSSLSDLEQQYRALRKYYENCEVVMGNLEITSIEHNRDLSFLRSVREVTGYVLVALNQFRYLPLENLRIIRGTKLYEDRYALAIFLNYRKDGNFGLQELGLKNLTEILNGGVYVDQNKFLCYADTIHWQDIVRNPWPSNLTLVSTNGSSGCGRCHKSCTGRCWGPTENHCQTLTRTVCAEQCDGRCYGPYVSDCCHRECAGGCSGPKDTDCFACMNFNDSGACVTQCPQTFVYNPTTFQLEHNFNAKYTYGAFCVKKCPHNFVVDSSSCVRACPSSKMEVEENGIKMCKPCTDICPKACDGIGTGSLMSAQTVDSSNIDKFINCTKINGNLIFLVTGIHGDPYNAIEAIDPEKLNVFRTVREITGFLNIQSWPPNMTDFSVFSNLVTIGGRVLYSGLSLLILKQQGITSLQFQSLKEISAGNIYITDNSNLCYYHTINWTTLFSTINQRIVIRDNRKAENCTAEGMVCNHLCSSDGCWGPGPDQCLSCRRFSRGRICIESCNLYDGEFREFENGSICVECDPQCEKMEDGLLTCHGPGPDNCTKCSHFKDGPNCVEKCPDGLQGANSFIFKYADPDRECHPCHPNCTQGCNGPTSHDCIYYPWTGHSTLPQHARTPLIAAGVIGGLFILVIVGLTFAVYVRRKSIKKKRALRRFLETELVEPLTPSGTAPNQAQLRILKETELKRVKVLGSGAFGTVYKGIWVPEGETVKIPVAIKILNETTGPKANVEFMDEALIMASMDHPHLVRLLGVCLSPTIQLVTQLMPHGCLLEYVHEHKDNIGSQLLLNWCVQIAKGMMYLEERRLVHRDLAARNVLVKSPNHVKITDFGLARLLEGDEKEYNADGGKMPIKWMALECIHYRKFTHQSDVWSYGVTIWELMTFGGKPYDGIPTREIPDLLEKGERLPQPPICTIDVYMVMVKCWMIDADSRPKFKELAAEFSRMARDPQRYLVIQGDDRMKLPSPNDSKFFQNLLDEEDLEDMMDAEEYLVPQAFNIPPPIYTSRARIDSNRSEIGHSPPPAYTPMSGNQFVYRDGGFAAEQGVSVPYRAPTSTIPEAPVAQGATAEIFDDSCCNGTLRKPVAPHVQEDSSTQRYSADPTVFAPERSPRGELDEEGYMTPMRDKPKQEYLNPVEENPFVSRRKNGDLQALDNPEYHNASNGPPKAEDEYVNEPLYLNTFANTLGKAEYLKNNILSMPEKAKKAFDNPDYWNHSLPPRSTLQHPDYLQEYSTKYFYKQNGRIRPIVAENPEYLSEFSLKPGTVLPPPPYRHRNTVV
Chain of Tyrosine-protein kinase Fer (Homo sapiens) (P16591 whole entry, looked up): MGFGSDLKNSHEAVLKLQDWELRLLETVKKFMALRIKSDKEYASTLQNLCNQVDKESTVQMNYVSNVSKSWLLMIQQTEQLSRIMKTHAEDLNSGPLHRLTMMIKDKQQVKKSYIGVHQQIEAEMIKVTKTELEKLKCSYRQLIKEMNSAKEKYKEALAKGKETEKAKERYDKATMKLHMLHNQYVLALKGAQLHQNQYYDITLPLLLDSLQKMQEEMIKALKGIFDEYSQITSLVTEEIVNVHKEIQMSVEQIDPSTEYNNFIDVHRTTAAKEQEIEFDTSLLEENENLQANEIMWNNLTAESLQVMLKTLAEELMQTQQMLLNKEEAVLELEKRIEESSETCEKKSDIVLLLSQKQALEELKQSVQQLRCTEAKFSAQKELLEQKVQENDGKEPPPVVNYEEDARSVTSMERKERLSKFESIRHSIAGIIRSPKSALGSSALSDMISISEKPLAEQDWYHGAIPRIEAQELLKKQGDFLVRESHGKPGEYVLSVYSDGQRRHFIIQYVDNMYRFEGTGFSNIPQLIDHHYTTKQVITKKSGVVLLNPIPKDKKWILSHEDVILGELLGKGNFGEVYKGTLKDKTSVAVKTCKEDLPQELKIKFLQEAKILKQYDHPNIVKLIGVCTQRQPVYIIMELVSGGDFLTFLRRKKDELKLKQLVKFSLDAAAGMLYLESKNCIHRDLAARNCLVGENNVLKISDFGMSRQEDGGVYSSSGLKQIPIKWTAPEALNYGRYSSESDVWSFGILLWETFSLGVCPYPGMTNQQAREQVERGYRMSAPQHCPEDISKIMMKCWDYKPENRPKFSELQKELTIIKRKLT

Turning to `CCN1CCC(C(=O)Nc2n[nH]c3nnc(-c4cccc(F)c4F)cc23)CC1`, the inhibition was 0.53% in experiment [1]; 0.69% in [2]; 1.64% in experiment [3]; 0.49% in experiment [4]; -0.12% in experiment [5]; 1.2% in [6]. The inhibition was 0.02% in [7], -0.85% in experiment [8], 0.79% in [9] and -0.15% in experiment [10].

Take `CS(=O)(=O)CCNCc1ccc(-c2ccc3ncnc(Nc4ccc(OCc5ccccc5)cc4)c3c2)o1`: the inhibition turned out to be 7.66% in experiment [1]; 5.28% in experiment [2]; 5.08% in experiment [3]; 3.4% in [4]; 3% in [5]; 15.1% in experiment [6]. Also, the inhibition in experiment [7] amounted to 73%; in experiment [8], 84.6%; in experiment [9] it was 96.6%; in [10] it was 1.45%.

As to `COc1c(C(N)=O)cc(-c2ccc(Cl)cc2)cc1-c1ccc(S(N)(=O)=O)cc1`, the inhibition was 8.13% in experiment [1]; 1.93% in experiment [2]; 4.65% in experiment [3]; 5.71% in [4]; 3.61% in experiment [5]; 1.74% in experiment [6]. For the same molecule, the inhibition in [7] was found to be 4.75%; in experiment [8], 7.58%; in experiment [9] it was 12.9%; in experiment [10] it was 0.34%.

With `CC1(C)CC(n2cnc(-c3ccc(F)cc3)c2-c2ccnc(N)n2)CC(C)(C)N1`, the inhibition was 4.85% in [1]; 3.09% in experiment [2]; 1.51% in experiment [3]; 0.27% in experiment [4]; 0.62% in experiment [5]; -1.2% in experiment [6]. Besides, the inhibition is -3.03% in [7], 0.19% in experiment [8], 3.58% in [9] and 3.41% in experiment [10].

Take `Fc1ccc(Nc2nccc(-c3c(-c4ccc(C(F)(F)F)cc4)nn4ncccc34)n2)cc1F`: the inhibition in [1] was 6.54%; in [2] it was 4.44%; in experiment [3], 1.93%; in experiment [4], 2.27%; in experiment [5], 1.26%; in experiment [6] it was -0.32%. Moreover, the inhibition is -1.28% in experiment [7], 9.22% in experiment [8], 10.4% in [9] and 4.97% in [10].

As for `COc1cc(Nc2ncc(-c3ccccc3)o2)cc(OC)c1`, the inhibition in experiment [1] is 11.5%; in [2], 3.34%; in experiment [3] it was 3.15%; in experiment [4], 1.28%; in [5] it was 4.64%; in experiment [6], 2.1%. Further, the inhibition worked out at 3.72% in [7], 9.38% in experiment [8], 14.6% in experiment [9] and 0.58% in experiment [10].

On to `COc1cccc(Nc2nccc(-c3cnn4ncccc34)n2)c1`, for which the inhibition in experiment [1] is 36%; in experiment [2], 1.65%; in [3], -3.88%; in [4], 2.75%; in experiment [5] it was 16.1%; in [6], -0.16%. In addition, the inhibition in experiment [7] is 1.64%; in [8] it was 8.21%; in [9], 3.05%; in experiment [10], 9.45%.

As for `CS(=O)(=O)Nc1ccc(-c2cc(-c3ccccc3)cc(C(N)=O)c2N)cc1`, the inhibition was determined as 5.3% in experiment [1]; 0.56% in experiment [2]; 2.36% in experiment [3]; 0.54% in experiment [4]; 0.87% in experiment [5]; 1.08% in experiment [6]. The inhibition in experiment [7] is 6.84%; in experiment [8], 4.73%; in experiment [9], 11.9%; in experiment [10], -2.85%.

In the case of `NC(=O)c1ccc2c(-c3ccnc(NCCCO)n3)c(-c3ccc(F)cc3)nn2c1`, the inhibition in [1] came to 40.3%; in experiment [2], 4.52%; in [3], 4.65%; in experiment [4] it was 4.6%; in experiment [5], 11.4%; in experiment [6] it was 2.1%. Further, the inhibition in [7] was found to be 3.13%; in experiment [8], 16.8%; in experiment [9], 39%; in experiment [10] it was 6.31%.

Take `COc1ccccc1-c1cc(/C=C2\C(=O)Nc3ncc(Br)cc32)cc(Br)c1O`: the inhibition in experiment [1] was determined as 7.78%; in experiment [2] it was 8.03%; in [3] it was 5.59%; in [4] it was 1.76%; in experiment [5] it was 4.26%; in experiment [6], 1.14%. Besides, the inhibition in experiment [7] was -4.15%; in [8], 11.2%; in [9], 17.7%; in experiment [10] it was 1.71%.

A word on the inhibition: it is the change of the read-out against control, counted positive when it falls.
